# In the library only some 13% were active in any assay of this set; here they are far more common.
# Pf growth 96h: Primary qHTS for delayed death inhibitors of the malarial parasite plastid, 96 hour incubation; P. falciparum luciferase reporter growth, 96 h; Potency, µM (highest dose often 28.7 µM), for the others: at the top dose activity change, negative = inhibition, actives largely listed as inhibitors; 320,000 compounds, 6.9% hits; AID 504834, 2011; also: potency is read from the fitted curve at half-maximal effect
#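 Luminescence readout: decreased luciferase signal marks inhibited growth of reporter-expressing P. falciparum in infected red cells (2% hematocrit, 0.05% parasitemia final), exposed to compound two generations (96 h, 37 C, 5% CO2).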
# Pf growth 48h: Primary qHTS for delayed death inhibitors of the malarial parasite plastid, 48 hour incubation; P. falciparum luciferase growth in erythrocytes, 48 h; Potency, µM (series often up to 28.7 µM), without a hit: top-dose activity change, negative = inhibition, most hits filed as inhibitors; 310,000 compounds, 5.9% hits; AID 504832, 2011; also: potency is read from the fitted curve at half-maximal effect
#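 Growth was read as firefly luciferase luminescence after a 48 h, 37 C, 5% CO2 exposure of compounds to reporter-bearing P. falciparum cultures (0.1% parasitemia, 2% hematocrit final) in Albumax-supplemented RPMI 1640.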
# HCV inh: qHTS Assay for Inhibitors of Hepatitis C Virus (HCV) | Huh7.5.1 HCVcc-Cre infection, luciferase reporter, 44 h | Potency, µM (highest dose often 41.8 µM), for the others: at the top dose activity change, negative = inhibition, hits mostly inhibitors | 340,000 compounds, 3.4% hits | AID 651820, 2012; also: potency is read from the fitted curve at half-maximal effect
#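 After 44 h co-culture of compound, cells and HCVcc-Cre (~0.5 moi), substrate is added for 15 min at room temperature and luciferase measured over 15 sec. Cells were seeded at 1,000/well and pre-cultured 4 h.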
# HCMV inh: qHTS Assay for inhibitors of the human cytomegalovirus (HCMV). HFF cells, HCMV-luciferase reporter, 72 h; hits give low values. activity change, negative = inhibition, % at 57.5 µM. 410,000 compounds, 4.5% hits. AID 1259415, 2018; in the data active = activity change below about -60%; inconclusive = no clear call, values can overlap the other calls; inactive = above about -39%
#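 Two-dose cell screen: HFF monolayers treated with compounds and infected with luciferase-expressing HCMV at 1 PFU/cell, 72 h at 37C, then lysed for luciferase measurement.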
# An asterisk follows results filed as active; ? = inconclusive; / = no result given. Unless noted, calls follow the shape of the dose curve; as a rule, active = well fitted inhibition curve with a large enough effect; inconclusive = small, poorly fitted or top-dose-only effect, or another doubt; inactive = no such curve, though single readings can be large or run the other way. % is scaled to controls: 0 for no effect and ±100 for the full control effect.
SMILES,Pf growth 96h,Pf growth 48h,HCV inh,HCMV inh
COc1ccc(Cl)c2sc(NC(=O)c3ccc(S(=O)(=O)N4CCOCC4)cc3)nc12,/,/,/,5
Cc1cc(C)cc(Oc2nc3c(c(=O)n(C)c(=O)n3C)n2Cc2ccc(F)cc2)c1,/,/,/,3
CCOC(=O)C1=C(O)CSC1=Nc1ccc(Cl)cc1,10µM*,10µM*,-7%,-2
CCCS(=O)(=O)N1CCC(C(=O)NCc2ccccc2Cl)CC1,10µM*,24%,16%,5
Cn1c(=O)c(C(=O)CN2CC(=O)Nc3ccccc32)c(N)n(Cc2ccccc2)c1=O,5.2µM*,-33%,16%,-5
COCCn1cc(C(=S)N2CCOCC2)c2ccccc21,-8%,/,3%,15
CNC(=O)c1c(NC(=O)c2nc(SCc3ccc(C)cc3)ncc2Cl)sc2c1CCCC2,/,/,/,-20
CCCCNC(=O)c1cc(-c2ccc(OC)c(OC)c2)on1,3.3µM*,/,-7%,31
c1ccc(CCn2c(C3CC3)nc3ccccc32)cc1,3.3µM*,/,3%,21
COC(=O)C1=C(c2ccc(F)cc2OCc2ccccc2)C[C@@H]2CC[C@H]1N2C(=O)NCc1ccc(Br)cc1,?,2.1µM*,?,-30
Cc1ccc(NC(=O)Cn2cccc2)c(C)c1,13µM*,/,14%,9
O=C1c2ccccc2-c2onc3ccc(N4CCCC4)c1c23,39%,9.3µM*,-15%,?
COc1ccc(NC(=O)c2cc3ccc(O)cc3o/c2=N\O)cc1,-15%,217%,22µM*,196
O=C(Cn1c(=O)n(Cc2ccco2)c(=O)c2oc3ccccc3c21)Nc1ccc(F)cc1F,/,/,/,-26
CCOC(=O)Cc1csc(NC(=O)Nc2cccc(Cl)c2)n1,-27%,12%,?,-60*
CCN(C(=O)c1ccc2c(c1)N(Cc1cccc(Cl)c1)C(=O)c1ccccc1S2=O)c1ccccc1 (centres undefined),/,/,/,-40
COc1cc(C2C(C(=O)Nc3ccccc3C)=C(C)Nc3nc(SCc4cc(C)ccc4C)nn32)ccc1O (centres undefined),/,/,/,-74*
CC1(C)C[C@@H]2C[C@@](C)(CN2C(=O)c2cc(COc3cccc(C(F)(F)F)c3)on2)C1,27%,40%,10µM*,?
CC(O)CCCCn1c(=O)c2c(ncn2C)n(C)c1=O (centres undefined),-3%,-4%,/,/
Cc1ccc(NC(=O)CCCN2C(=O)COc3ccc(C)cc32)c(C)c1,/,/,/,-2
CO[C@@H](COC(N)=O)C1=C(N2CC2)C(=O)C(C)=C(N2CC2)C1=O,0.54µM*,0.6µM*,/,/
CCOCc1cc(CN2CCC(CCC(=O)NC3CC3)CC2)ccc1OC,9.3µM*,3%,17%,-14
COc1cccc(-c2cc(=O)c3cc(NC(=O)c4ccc(N(C)C)cc4)ccc3[nH]2)c1,13µM*,10µM*,-4%,/
O=C(C[C@@H]1C/C=C/CC[C@H](Cc2ccc(F)cc2)C(=O)OC[C@@H](Cc2ccccc2)NC1=O)N[C@H](CO)Cc1ccccc1,/,/,?,-99*
O=C(CCc1ccc(S(=O)(=O)N2CCOCC2)cc1)Nc1cc(Cl)ccc1N1CCOCC1,-18%,6.6µM*,-29%,4
SMILES,Pf growth 96h,Pf growth 48h,HCV inh,HCMV inh
COC(=O)C1=C(c2cccc3c2S(=O)(=O)c2ccccc2-3)C[C@@H]2CC[C@H]1N2C(=O)N1CCc2cc(OC)c(OC)cc2C1,?,3.7µM*,10µM*,-15
CNC[C@H](Cc1ccccc1)NC[C@@H](Cc1cccc2ccccc12)NCCc1ccc(C)cc1,2.9µM*,2.6µM*,14%,?
Cc1ccc2oc(=O)cc(CN3CCOCC3)c2c1,7.4µM*,-3%,-3%,34
C[C@@]12C(=O)N(Cc3ccccc3)CC(=O)N1[C@H]1c3cc(Cl)ccc3OC[C@@H]1[C@@H]2c1ccccc1,?,9.3µM*,?,-5
CC1=NNC(=O)/C1=C\c1cn(-c2ccccc2)nc1-c1ccc(Cl)cc1,?,?,?,-102*
Oc1ccc[n+](CCCCC[n+]2cccc(O)c2)c1,24%,2%,10%,-13
O=C(CN1CCCCC1)Nc1ccc(S(=O)(=O)N2CCCCCC2)cc1,/,?,?,-2
CCCCCCCCCCCC[n+]1ccc2ccccc2c1,3µM*,0.3µM*,/,/
Cc1ccc2[nH]c3c(c2c1)CN(C(=O)CN1c2ccc(F)cc2CCC1C)CC3 (centres undefined),13µM*,12µM*,?,7
CCOC(=O)Cc1csc(NC(=O)CCN2C(=O)c3cccc([N+](=O)[O-])c3C2=O)n1,13µM*,9%,19%,-3
COc1ccc(C(=O)NCCNc2ncc(C(F)(F)F)cc2Cl)cc1[N+](=O)[O-],?,?,?,-23
Cc1ccn2c(=O)nc(SCC(=O)N3CCCCCC3)nc2c1,-18%,-16%,-11%,-3
CCCCN(C(=O)CCSc1ccc(F)cc1)c1c(N)n(Cc2ccccc2)c(=O)[nH]c1=O,12µM*,12µM*,?,-24
Cc1ccc(C)c(Nc2nnc(-n3nc(C)cc3C)c3ccccc23)c1,/,/,/,-1
CN1CCN(C(=S)c2ccc(N(C)C)cc2)CC1,/,33%,-6%,-108*
Cn1c(=O)c2[nH]c(CCCCCCCc3nc4ccccc4[nH]3)nc2n(C)c1=O,/,/,8.9µM*,-67*
CCOC(=O)C1CCN(c2c(C(=O)c3ccc(OCC)cc3)cnc3ccc(OC)cc23)CC1,/,/,/,-4
CCS(=O)(=O)N1CCCc2cc(C(=O)Nc3cc([N+](=O)[O-])ccc3C)ccc21,/,/,/,-39
Cc1ccc2c(CN3CCCCC3)cc(=O)oc2c1,19%,35%,2%,-77*
CCn1cc(S(=O)(=O)c2cccc(C)c2)c(=O)c2cc(F)c(N3CCN(c4ccccc4)CC3)cc21,/,/,/,-12
O=C(CN1CCN(c2ccccc2O)CC1)Nc1cc(S(=O)(=O)N2CCCC2)ccc1Cl,3.3µM*,4.1µM*,11µM*,-16
COC(=O)c1cnc(NCc2ccc(F)cc2)c2ccccc12,/,/,/,-3
Cc1ccc2nc(-c3ccccc3)cc(C(=O)NCCCn3ccnc3)c2c1,?,13µM*,1%,73
Cc1nc2ccccc2c(=O)n1-c1ccc(NC(=O)c2ccc([N+](=O)[O-])cc2)cc1,/,/,/,-21
COC(=O)c1ccc2c(=O)n(CCCCCC(=O)N3CCN(c4cc(Cl)ccc4C)CC3)c(=O)[nH]c2c1,/,/,/,-19
SMILES,Pf growth 96h,Pf growth 48h,HCV inh,HCMV inh
COc1ccc(Cn2cc(S(=O)(=O)c3ccc(C)cc3)c(=O)c3cc(F)ccc32)cc1,/,/,/,-9
CCCn1c(CNC(=O)c2ccccc2)nc2ccccc21,2.9µM*,2%,/,-27
Cc1ccc(S(=O)(=O)N2C[C@@H](C)[C@]3(C2)[C@H](O)[C@H](OC(=O)NC2CC2)C[C@H]2C(=O)N(c4ccccc4)C(=O)[C@H]23)cc1,/,/,/,-4
COCCNC(=O)CCCn1c(SCc2ccccc2Cl)nc2c(sc3ccccc32)c1=O,/,/,/,11
CC(=O)c1cccc(NC(=O)c2ccc(CN3CCc4ccccc4C3)cc2)c1,?,15µM*,11µM*,-5
O=C(Nc1ccccc1)C1CCCN1C(=O)Nc1ccccc1[N+](=O)[O-] (centres undefined),-30%,18%,-14%,-62*
CC1=C([N+](=O)[O-])C(c2ccccc2)C2=C(N1)c1ccccc1C2=O (centres undefined),2.9µM*,/,?,?
S=C(c1cn(CCOc2cccc3ccccc23)c2ccccc12)N1CCCC1,?,13µM*,?,-77*
Cc1ccc(C(=O)NC(CCc2ccccc2)C(=O)O)cc1 (centres undefined),/,/,-4%,9
